# The source made the active and inactive calls. Unless noted, no rule for the calls is given here.
# What was measured:
# [1] = HepG2 liver cancer cell viability effects, profiling panel, resazurin fluorescence, 24 h, PK04 Diversity Set (AID 1172); settings: higher = more signal
# [2] = basal S. cerevisiae growth modulation, no modifier, primary screen, OD600, strain BY4716, 24 h, basal condition (AID 1173); settings: OD600, 24 h, higher = more signal, called active from +8 up or from −8 down
# [3] = MM1S myeloma cell viability, profiling panel, resazurin fluorescence, basal, 24 h, PK04 Diversity Set (AID 1174); settings: higher = more signal, called active from +8 up or from −8 down;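 also: MM1S multiple myeloma cell line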
# [4] = biological target: Dihydroorotate dehydrogenase (quinone), mitochondrial (Plasmodium falciparum (isolate 3D7)) (UniProt Q08210); experiment: PfDHODH enzyme inhibitors, primary screen, biochemical, C-terminal His tag, absorbance 600 nm (AID 1175); settings: DCIP absorbance 600 nm, higher = more signal, called active from +8 up or from −8 down;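 also: recombinant parasite enzyme with a five histidine tag at its C terminus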
# Sequence of Dihydroorotate dehydrogenase (quinone), mitochondrial (Plasmodium falciparum (isolate 3D7)) (Q08210 whole entry, looked up): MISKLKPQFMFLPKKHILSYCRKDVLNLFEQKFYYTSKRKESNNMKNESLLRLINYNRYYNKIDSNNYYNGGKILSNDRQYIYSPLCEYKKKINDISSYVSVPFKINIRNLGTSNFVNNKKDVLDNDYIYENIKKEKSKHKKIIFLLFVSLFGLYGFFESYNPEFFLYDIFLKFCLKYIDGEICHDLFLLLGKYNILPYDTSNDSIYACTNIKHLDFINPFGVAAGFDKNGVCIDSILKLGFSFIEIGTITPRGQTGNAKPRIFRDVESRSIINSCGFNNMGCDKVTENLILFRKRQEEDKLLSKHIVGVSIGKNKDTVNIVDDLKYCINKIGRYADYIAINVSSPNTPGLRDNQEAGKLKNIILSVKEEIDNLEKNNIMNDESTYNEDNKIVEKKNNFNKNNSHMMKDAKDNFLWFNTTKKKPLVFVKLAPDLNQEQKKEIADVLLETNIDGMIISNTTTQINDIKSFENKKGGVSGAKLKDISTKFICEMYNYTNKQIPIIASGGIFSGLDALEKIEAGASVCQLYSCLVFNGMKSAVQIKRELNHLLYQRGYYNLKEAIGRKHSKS
# [5] = P. aeruginosa biofilm formation inhibitors, primary screen, strain PAO1, LB-PBS medium, absorbance 600 nm (AID 1176); settings: P. aeruginosa PAO1 growth/biofilm, A600, 12 h; higher = more signal
# [6] = S. cerevisiae RM11-1a growth modifiers, primary screen, strain RM11-1a, OD600, basal, 24 h (AID 1177); settings: OD600, 24 h, higher = more signal, called active from +8 up or from −8 down;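 also: cultures grown under basal conditions with no added stressor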
# [7] = E. coli acrAB mutant growth effects, primary screen, E. coli filamentation inducers, strain DRC39, OD650, 24 h (AID 1178); settings: higher = more signal, called active from +8 up or from −8 down;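 also: growth measured as culture turbidity by optical density at 650 nm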
# [8] = E. coli acrAB mutant growth effects, primary screen, E. coli filamentation inducers, strain DRC39, OD650, 48 h (AID 1179);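 also: screen aims at cell division blockers that make cells filament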; settings: E. coli DRC39 delta-acrAB growth, higher = more signal, called active from +8 up or from −8 down
# [9] = RPMI8226 myeloma cell viability, profiling panel, resazurin fluorescence, basal, 24 h, PK04 Diversity Set (AID 1180); settings: higher = more signal;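 also: RPMI8826 multiple myeloma cell line at 5000 cells per well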
# [10] = biological target: E3 ubiquitin-protein ligase XIAP (Homo sapiens) (UniProt P98170); experiment: XIAP binders, primary screen, biophysical, small-molecule microarray, fluorescence 635 nm (AID 1181); settings: small-molecule microarray binding, higher = more signal;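 also: score merges 667 nm emission and signal to noise over triplicate slides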
# Sequence of E3 ubiquitin-protein ligase XIAP (Homo sapiens) (P98170 whole entry, looked up): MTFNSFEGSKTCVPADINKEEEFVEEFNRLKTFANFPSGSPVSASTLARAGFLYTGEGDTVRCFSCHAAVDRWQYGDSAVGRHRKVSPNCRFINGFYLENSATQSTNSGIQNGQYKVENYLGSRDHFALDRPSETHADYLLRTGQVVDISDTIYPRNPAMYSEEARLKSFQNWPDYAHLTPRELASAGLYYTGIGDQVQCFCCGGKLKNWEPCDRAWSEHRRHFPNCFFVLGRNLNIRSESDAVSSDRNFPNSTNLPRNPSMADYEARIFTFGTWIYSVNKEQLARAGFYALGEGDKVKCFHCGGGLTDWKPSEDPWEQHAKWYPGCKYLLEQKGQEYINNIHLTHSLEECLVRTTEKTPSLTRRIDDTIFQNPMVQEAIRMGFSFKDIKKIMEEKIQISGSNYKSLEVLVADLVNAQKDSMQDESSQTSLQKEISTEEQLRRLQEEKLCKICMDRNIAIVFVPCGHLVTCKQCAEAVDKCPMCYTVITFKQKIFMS
# [11] = test system: XIP peptide (Xip251-270) binding; experiment: small-molecule binders of XIP peptide, primary screen, biochemical, small-molecule microarray, fluorescence 635/667 nm, 0.1 µg/mL protein (AID 1182); settings: fluorescent protein binding, 635 nm, higher = more signal, called active from +8 up or from −8 down
# XIP peptide (Xip251-270) = experiment: small-molecule binders of XIP peptide, primary screen, biochemical, small-molecule microarray, fluorescence 635/667 nm, 0.5 µg/mL protein (AID 1183); settings: small-molecule microarray binding, fluorescence 635 nm; higher = more signal
# [12] = Plasmodium falciparum growth inhibition, primary screen, strain 3D7, DAPI fluorescence, 100 nL (AID 1184);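 also: parasites grown inside human red blood cells in medium with human serum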; settings: P. falciparum 3D7 growth, 3 d, higher = more signal
# [13] = biological target: Homeobox protein Hox-A13 (Mus musculus) (UniProt Q62424); experiment: inhibitors of HoxA13-DNA binding, primary screen, biochemical, fluorescence polarization, labeled oligonucleotide (AID 1185); settings: 15 min, higher = more signal, called active from +8 up or from −8 down
# Sequence of Homeobox protein Hox-A13 (Mus musculus) (Q62424 whole entry, looked up): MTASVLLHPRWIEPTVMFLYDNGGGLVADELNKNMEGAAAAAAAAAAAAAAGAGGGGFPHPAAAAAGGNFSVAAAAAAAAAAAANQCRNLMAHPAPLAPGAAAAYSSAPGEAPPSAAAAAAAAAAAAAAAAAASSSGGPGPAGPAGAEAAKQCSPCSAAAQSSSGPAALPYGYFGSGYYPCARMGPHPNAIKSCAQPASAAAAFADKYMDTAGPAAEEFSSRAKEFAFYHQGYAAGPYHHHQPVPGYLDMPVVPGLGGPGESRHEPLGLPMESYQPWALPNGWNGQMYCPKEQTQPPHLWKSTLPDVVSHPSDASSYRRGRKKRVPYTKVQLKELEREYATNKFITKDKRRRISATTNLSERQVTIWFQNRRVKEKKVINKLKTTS
# [14] = inhibitors of hydroxyurea-induced Chk1 phosphorylation, primary screen, imaging, HeLa, phospho-Chk1 antibody, percent positive cells (AID 1186); settings: hydroxyurea-induced phospho-Chk1 immunofluorescence imaging, higher = more signal
# [15] = inhibitors of hydroxyurea-induced Chk1 phosphorylation, primary screen, imaging, HeLa, phospho-Chk1 nuclear intensity (AID 1187); settings: hydroxyurea-induced phospho-Chk1 immunofluorescence imaging, higher = more signal
SMILES,z-score [1],z-score [2],z-score [3],composite z-score [4],z-score [5],z-score [6],z-score [7],z-score [8],z-score [9],composite z-score [10],composite z-score [11],composite z-score (XIP peptide (Xip251-270)),z-score [12],z-score [13],z-score [14],z-score [15]
C=CCNC(=O)[C@H]1[C@@H]2C(=O)O[C@@H](c3ccccc3)[C@@H](c3ccccc3)N2[C@@H](c2ccc(OCCO)cc2)[C@]12C(=O)Nc1ccccc12,0.429,0.997 (inactive),1.13 (inactive),-0.26 (inactive),-0.172 (inactive),1.69 (inactive),0.237 (inactive),-0.564 (inactive),0.608,0.347,1.43 (inactive),0.57,-0.541,-5.26 (inactive),0.286 (inactive),0.595 (inactive)
COC(=O)C(CC#Cc1ccc2c(c1)[C@]1(C(=O)N2)[C@H](c2ccc(OCCO)cc2)N2[C@H](c3ccccc3)[C@H](c3ccccc3)OC(=O)[C@H]2[C@@H]1C(=O)N1CCCCCCC1)C(=O)OC,-0.198,1.12 (inactive),-0.223 (inactive),0.365 (inactive),2.9 (inactive),1.3 (inactive),-0.8 (inactive),0.136 (inactive),-1.02,0.997,2.15 (inactive),0.812,-2.24,-14.6 (active),-0.224 (inactive),-0.197 (inactive)
O=C1O[C@@H](c2ccccc2)[C@@H](c2ccccc2)N2[C@@H](c3ccccc3OCCO)[C@]3(C(=O)Nc4ccc(C#CCCO)cc43)[C@@H](C(=O)NC[C@H](O)c3ccccc3)[C@H]12,0.5,1.29 (inactive),0.253 (inactive),0.873 (inactive),0.614 (inactive),2.96 (inactive),0.797 (inactive),0.367 (inactive),-2.7,-0.0669,0.798 (inactive),0.816,-1.81,-3.98 (inactive),0.0469 (inactive),0.144 (inactive)
C=CC1c2cc(O)c(OC)cc2CCN1C (configuration not stated),-0.582,-0.457 (inactive),-0.728 (inactive),-3.34 (inactive),-0.283 (inactive),-0.071 (inactive),-0.0683 (inactive),0.113 (inactive),-1.16,0.031,0.767 (inactive),0.543,0.166,-3.83 (inactive),0.298 (inactive),0.468 (inactive)
C=CCNC(=O)[C@H]1[C@@H]2C(=O)O[C@@H](c3ccccc3)[C@@H](c3ccccc3)N2[C@@H](c2ccccc2OCCO)[C@]12C(=O)N(C(=O)OCCOC)c1ccc(C#Cc3ccc(OC)cc3)cc12,-0.345,1.19 (inactive),-0.637 (inactive),-0.306 (inactive),2.23 (inactive),3.16 (inactive),-0.604 (inactive),0.582 (inactive),-1.17,-0.113,0.559 (inactive),0.807,-2.16,-0.0717 (inactive),0.0629 (inactive),0.539 (inactive)
C=CCOC(=O)[C@@H]1[C@H]2C(=O)O[C@H](c3ccccc3)[C@H](c3ccccc3)N2[C@H](c2ccc(OCCOC(=O)[C@H]3C[C@H]4C(=O)N5CCC[C@H]5C(=O)N4[C@H]3c3cccc(OCCO)c3)cc2)[C@@]12C(=O)Nc1ccc(I)cc12,0.0829,2.04 (inactive),-0.273 (inactive),0.0219 (inactive),3.81 (inactive),1.89 (inactive),-0.0055 (inactive),-0.365 (inactive),-0.166,0.0003,0.781 (inactive),0.875,-0.441,0.634 (inactive),-0.479 (inactive),-0.434 (inactive)
O=C1O[C@H](c2ccccc2)[C@H](c2ccccc2)N2[C@H]1[C@@H](C(=O)O)[C@]1(C(=O)Nc3ccc(C#CCCO)cc31)[C@H]2c1ccc(OCCO)cc1,0.174,-0.829 (inactive),0.686 (inactive),-1.01 (inactive),0.967 (inactive),0.159 (inactive),0.312 (inactive),0.471 (inactive),0.68,-0.177,0.671 (inactive),0.856,-0.481,-5.39 (inactive),-0.255 (inactive),-0.132 (inactive)
C=CCC(OC(C)=O)[C@@H]1[C@@H](N(Cc2ccc(-c3cccc(C(F)(F)F)c3)o2)C(=O)Cc2ccc(F)cc2)c2cc(OCCCO)ccc2N1C(=O)Cc1ccc2ccccc2c1 (some centres not stated),0.533,0.658 (inactive),0.647 (inactive),-1.35 (inactive),1.13 (inactive),-0.245 (inactive),-0.241 (inactive),-0.088 (inactive),0.0748,-0.132,-0.068 (inactive),-0.293,-0.328,-0.668 (inactive),0.19 (inactive),0.0472 (inactive)
CO[C@H]1O[C@H](CO)[C@@H](OC(=O)Nc2ccc3c(c2)OCO3)[C@H](OC(=O)Nc2ccccc2-c2ccccc2)[C@H]1OC(=O)Nc1ccccc1-c1ccccc1,-2.5,2.05 (inactive),-2.94 (inactive),0.656 (inactive),0.553 (inactive),4.05 (inactive),0.335 (inactive),-0.303 (inactive),-2.63,0.441,0.667 (inactive),0.873,-1.92,-3.15 (inactive),0.0165 (inactive),0.444 (inactive)
O=C(NC1CC1)[C@@H]1c2ccccc2C(=O)N(Cc2cc(C(F)(F)F)cc(C(F)(F)F)c2)[C@H]1c1ccc(CO)cc1,-0.0465,-0.313 (inactive),-0.498 (inactive),-0.331 (inactive),1.12 (inactive),-0.44 (inactive),0.655 (inactive),-0.261 (inactive),0.51,-0.0448,0.684 (inactive),0.62,-1.54,-2.66 (inactive),-0.129 (inactive),-0.394 (inactive)
C=C(CCCC)C(=O)CC[C@H](OC(=O)c1ccccc1-c1ccccc1C(=O)O)c1ccc(OCCO)cc1,0.359,-1.6 (inactive),-0.429 (inactive),-1.03 (inactive),0.203 (inactive),0.152 (inactive),0.373 (inactive),-0.636 (inactive),0.147,0.0652,2.21 (inactive),0.546,-3.08,-6.36 (inactive),0.0505 (inactive),-0.0839 (inactive)
O=C1c2ccccc2[C@@]2(Cc3ccccc3N(Cc3ccccc3)C2=O)[C@H](c2ccc(CO)cc2)N1Cc1ccccc1Cl,0.645,0.0388 (inactive),0.685 (inactive),-3.2 (inactive),-0.425 (inactive),0.0513 (inactive),0.134 (inactive),0.86 (inactive),0.694,0.147,0.0408 (inactive),0.311,0.689,-0.299 (inactive),-0.0672 (inactive),0 (inactive)
[N-]=[N+]=Nc1ccccc1C[C@@]1(C(=O)NCc2ccccc2)N=C(c2ccc(OCCCO)cc2)O[C@@H]1c1ccccc1N=[N+]=[N-],-0.664,-0.353 (inactive),-2.18 (inactive),0.366 (inactive),0.689 (inactive),0.105 (inactive),0.969 (inactive),-0.289 (inactive),-2.89,-0.113,1.46 (inactive),0.729,-2.76,-0.454 (inactive),-0.747 (inactive),-1.1 (inactive)
O=C1C2C=CC(C(O)c3c(F)cccc3Cl)N(Nc3ccc([N+](=O)[O-])cc3)C2C(=O)N1c1ccccc1 (configuration not stated),-0.0492,0.615 (inactive),-0.396 (inactive),0.406 (inactive),0.685 (inactive),0.378 (inactive),-0.333 (inactive),-0.194 (inactive),0.278,-0.357,1.03 (inactive),0.878,-0.545,-3.05 (inactive),0.982 (inactive),1.09 (inactive)
CC(C)(C)N1CC=CC23O[C@@H]4C=CCCOC(=O)C4[C@H]2C(=O)N(CCCCCCO)[C@@H]3C1=O (some centres not stated),0.0735,-0.437 (inactive),-0.176 (inactive),0.713 (inactive),-0.456 (inactive),0.735 (inactive),-0.0435 (inactive),0.43 (inactive),0.382,0.189,1.14 (inactive),0.202,-0.143,-3.77 (inactive),-0.327 (inactive),0.222 (inactive)
NC(=O)N1C(=O)C2C(C1=O)C1C=C(CCCO)C2C(C2CC2)N1Cc1sc2ccccc2c1Cl (configuration not stated),0.146,-6.04 (inactive),0.691 (inactive),-0.744 (inactive),-0.0099 (inactive),0.269 (inactive),0.718 (inactive),0.152 (inactive),0.555,0.0374,0.632 (inactive),0.692,-0.672,-4.04 (inactive),-0.273 (inactive),-0.171 (inactive)
COCCCNC(=O)[C@@]1(CCS(=O)(=O)c2ccccc2)COC(c2ccc(OCCCO)cc2)=N1,-0.721,-0.25 (inactive),-0.849 (inactive),-0.565 (inactive),0.19 (inactive),-0.19 (inactive),0.199 (inactive),0.103 (inactive),-0.508,0.218,1.85 (inactive),-0.227,0.264,-4.7 (inactive),0.103 (inactive),0.103 (inactive)
